Drawing on the supplement of paper PMC6555819, this text covers PBM binding z-score for 6 sequences.

Common to all, as to experiment: PBM binding z-score (relative to random genomic background probes); higher = stronger binding; sequences stand for … in GC…GCGATTGACAGCGTAGAATGAAGG
Experiment [1] deals with FXR:RXRa (NR concentration 270 nM, RXRa partner concentration 90 nM). In short, it runs like this: (§1)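 On custom Agilent 4×180K arrays, double-stranded probes with 34-nt variable regions carried direct-repeat seeds, single-nucleotide variants, half-site ablations or random human genomic background. Ligand-free nuclear receptor dimers were applied for 1 h, and binding was read with antibodies against each partner (one per run). Binding z-scores come from regression-normalized fluorescence, with the random background probes as reference.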

The subject of experiment [2] is LXRa:RXRa (NR concentration 270 nM, RXRa partner concentration 90 nM). In short, it runs like this: as §1
Experiment [3] has as its system LXRa homodimer (NR concentration 270 nM). In short, it runs like this: as §1
The test system of experiment [4] is LXRb:RXRa (NR concentration 270 nM, RXRa partner concentration 90 nM). In short, it runs like this: as §1
Experiment [5] relates to LXRb homodimer (NR concentration 270 nM). The essentials: as §1
Experiment [6] deals with PPARa:RXRa (NR concentration 270 nM, RXRa partner concentration 90 nM). In short, it runs like this: as §1
Experiment [7] concerns PPARg:RXRa (NR concentration 180 nM, RXRa partner concentration 90 nM). The essentials:
as §1

The subject of experiment [8] is PPARg:RXRa 270nM:90nM, anti-RXR (NR concentration 270 nM, RXRa partner concentration 90 nM). In short, it runs like this:
as §1

Experiment [9] concerns PPARg:RXRa 30nM:10nM, anti-RXR (NR concentration 30 nM, RXRa partner concentration 10 nM). The essentials:
as §1

Experiment [10] relates to PPARg:RXRa 90nM:30nM, anti-RXR (NR concentration 90 nM, RXRa partner concentration 30 nM). The essentials:
as §1

In experiment [11] the test system is PPARg:RXRa DBDmut IVT, anti-RXR (DBD mutation: RXRa K156A/R161A, NR concentration 270 nM, RXRa partner concentration 90 nM). The essentials: as §1
Experiment [12] deals with PPARg:RXRa IVT, anti-PPARg (NR concentration 270 nM, RXRa partner concentration 90 nM). The essentials: as §1
Experiment [13] has as its system PPARg DBDmut:RXRa IVT, anti-PPARg (DBD mutation: PPARg1 K132A/R137A, NR concentration 270 nM, RXRa partner concentration 90 nM). In short, it runs like this:
as §1

Experiment [14] relates to PPARg DBDmut IVT, anti-PPARg (DBD mutation: PPARg1 K132A/R137A, NR concentration 270 nM). The essentials: as §1
The subject of experiment [15] is PPARg homodimer (NR concentration 180 nM). In short, it runs like this:
as §1

The subject of experiment [16] is PXR:RXRa (NR concentration 270 nM, RXRa partner concentration 90 nM). In short, it runs like this:
as §1

Experiment [17] has as its system PXR homodimer (NR concentration 270 nM). In short, it runs like this:
as §1

Experiment [18] has as its system RARa:RXR (NR concentration 270 nM, RXRa partner concentration 90 nM). In short, it runs like this: as §1
For experiment [19], the system named is RARa homodimer (NR concentration 270 nM). In short, it runs like this:
as §1

In experiment [20] the test system is RARb:RXRa (NR concentration 270 nM, RXRa partner concentration 90 nM). The essentials: as §1

Take CCTCGAAGGACAGAAGGTCAGAGCTGTCCGCTTT: the PBM binding z-score is 1.13 in [1]; 1.56 in [2]; 0.132 in experiment [3]; 1.28 in [4]; -0.573 in experiment [5]; 1.83 in [6]. For the same sequence, the PBM binding z-score in experiment [7] is 0.0228; in [8] it was 0.429; in experiment [9], -0.598; in experiment [10], 0.107; in [11] it was -0.0695; in [12], -0.0413. Also, the PBM binding z-score in experiment [13] is -0.921; in [14] it was -1.97; in experiment [15], 1.14; in experiment [16], 1.08; in [17], -0.321; in [18] it was 1.83. The PBM binding z-score in [19] was 0.748; in experiment [20] it was 3.06.
In the case of GCTCGGAAGACAAGGTCAGAGCTTTGTCCGTAGA, the PBM binding z-score in experiment [1] is 1.01; in [2], 1.26; in experiment [3], -0.528; in experiment [4], 0.906; in experiment [5] it was -1.34; in experiment [6], 1.97. Also, the PBM binding z-score was 0.0442 in experiment [7]; 0.519 in [8]; -0.417 in experiment [9]; 0.239 in experiment [10]; 0.0129 in [11]; 0.063 in [12]. Further, the PBM binding z-score in experiment [13] was -0.999; in [14], -2.1; in experiment [15] it was 0.392; in experiment [16] it was 1.41; in experiment [17] it was -0.453; in experiment [18], 1.9. Also, the PBM binding z-score in experiment [19] is -0.69; in [20], 2.58.
As for TCTGACAGGTGAAGGTAACTCAGGTACGCAGTCG, the PBM binding z-score was 0.497 in [1]; 1.97 in experiment [2]; -0.123 in experiment [3]; 0.856 in [4]; -0.258 in experiment [5]; 1.14 in experiment [6]. Further, the PBM binding z-score came out at 0.602 in experiment [7]; 1.55 in experiment [8]; 2.9 in [9]; 2.32 in experiment [10]; 2.21 in [11]; 1.39 in experiment [12]. For the same sequence, the PBM binding z-score in experiment [13] is 0.246; in experiment [14] it was -0.0142; in [15] it was 0.45; in experiment [16] it was 0.483; in experiment [17] it was -0.371; in experiment [18] it was 0.82. Besides, the results for the PBM binding z-score in experiment [19] and in experiment [20] were 0.0675 and 1.28, respectively.
Regarding GATACAGGGTCAGCTAGAGGCAAGAGTATGGAAA, the PBM binding z-score in experiment [1] was 4.32; in experiment [2] it was 2.35; in experiment [3], -0.297; in [4], 2.33; in experiment [5], -0.0863; in experiment [6], 4.69. Further, the PBM binding z-score in experiment [7] amounted to 3.78; in experiment [8], 3.19; in experiment [9] it was 0.625; in [10] it was 1.71; in [11] it was 0.7; in [12], 2.39. Also, the PBM binding z-score in experiment [13] was -0.415; in [14], -0.265; in experiment [15] it was 0.979; in [16] it was 2.1; in experiment [17], -0.207; in experiment [18] it was 2.8. The PBM binding z-score in experiment [19] turned out to be 0.136; in experiment [20], 3.97.
Consider AGAACAAGGGCACGCTGAGTTGATAGCAGAGTAG, for which the PBM binding z-score in [1] was 0.401; in [2], 0.296; in experiment [3] it was -0.369; in experiment [4] it was -0.0707; in experiment [5] it was -0.878; in experiment [6], 1.38. Further, the PBM binding z-score in experiment [7] is 1.28; in [8] it was 0.671; in experiment [9], 0.364; in experiment [10], 0.255; in experiment [11], 3.07; in experiment [12] it was 2.72. The PBM binding z-score amounted to 0.166 in [13]; 0.443 in experiment [14]; 0.00636 in [15]; 0.845 in experiment [16]; 0.17 in [17]; 0.366 in experiment [18]. Moreover, the PBM binding z-score was -0.312 in experiment [19] and 2.51 in experiment [20].
For TCGAGTAGGTTAGAGGCATTCAGAATGGCGTCGA, the PBM binding z-score was 0.0736 in experiment [1]; -0.18 in [2]; -0.53 in experiment [3]; -0.336 in experiment [4]; -1.72 in [5]; 0.422 in experiment [6]. Besides, the PBM binding z-score was found to be 1.22 in experiment [7]; 2.66 in experiment [8]; 1.4 in experiment [9]; 2.27 in experiment [10]; 1.65 in experiment [11]; 0.965 in experiment [12]. Besides, the PBM binding z-score in experiment [13] was -0.829; in [14] it was -0.771; in experiment [15], 0.087; in [16], -0.51; in experiment [17], -0.852; in [18], -0.767. The PBM binding z-score was -0.955 in experiment [19] and 0.0217 in experiment [20].
